Laboratory results reported in PubChem BioAssay AID602438 (Sanford-Burnham Center for Chemical Genomics, 2012).
Values joined by “and” are separate entries in the source; they are usually repeats but may differ in a detail not shown here. Identical values can stand only once. The whole screen tested about 360,000 compounds, of which about 3,100 (0.86%) were called active. What follows is part of a selection rich in actives, with near analogues and random picks from the rest. Values without a mark were called inactive.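 How the source made its calls: active means inhibition or corrected inhibition above about 18%, plus a signal ratio from 0.5 to 1.5 (limit read from the data, passing the limit was not always enough); inactive means the rest.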

target: Neuropilin-1 (Homo sapiens) (UniProt O14786); assay: modulators of CendR peptide binding to NRP-1, primary screen, biochemical, fluorescence polarization, uHTS (AID 602438); conditions: FAM-RPARPAR peptide binding to NRP-1, fluorescence polarization; at 25 µM; hits give high values
Sequence (O14786 whole entry, looked up): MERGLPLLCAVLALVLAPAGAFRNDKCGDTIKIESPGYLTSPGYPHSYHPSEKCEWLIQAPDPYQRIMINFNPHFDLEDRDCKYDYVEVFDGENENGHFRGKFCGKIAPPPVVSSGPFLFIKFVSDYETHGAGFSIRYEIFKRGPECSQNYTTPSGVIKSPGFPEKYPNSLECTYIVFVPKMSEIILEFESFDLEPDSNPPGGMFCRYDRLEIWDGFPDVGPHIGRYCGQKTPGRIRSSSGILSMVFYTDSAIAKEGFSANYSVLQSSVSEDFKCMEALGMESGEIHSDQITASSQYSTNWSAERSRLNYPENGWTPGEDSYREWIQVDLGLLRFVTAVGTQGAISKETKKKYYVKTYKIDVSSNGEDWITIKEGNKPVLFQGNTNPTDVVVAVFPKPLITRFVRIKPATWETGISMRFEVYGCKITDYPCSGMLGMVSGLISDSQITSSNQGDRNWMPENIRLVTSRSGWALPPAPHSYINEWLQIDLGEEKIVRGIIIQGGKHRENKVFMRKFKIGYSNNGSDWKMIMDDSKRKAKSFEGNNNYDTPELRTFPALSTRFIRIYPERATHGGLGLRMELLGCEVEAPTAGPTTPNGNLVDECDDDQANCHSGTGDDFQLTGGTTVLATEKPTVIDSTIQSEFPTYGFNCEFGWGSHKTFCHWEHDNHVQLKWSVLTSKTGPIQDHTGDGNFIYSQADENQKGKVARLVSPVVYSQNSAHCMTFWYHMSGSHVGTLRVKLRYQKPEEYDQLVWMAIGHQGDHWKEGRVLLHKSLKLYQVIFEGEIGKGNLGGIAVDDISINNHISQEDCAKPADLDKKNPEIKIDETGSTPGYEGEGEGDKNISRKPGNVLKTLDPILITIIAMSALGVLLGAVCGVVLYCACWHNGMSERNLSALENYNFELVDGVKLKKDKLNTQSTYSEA

SMILES	inhibition
CCCNC(=O)c1onc(CSc2ccc(F)cc2)c1C(=O)NC(C)C	5.5%
CCCCc1c(-c2ccc(Br)cc2)ncn1CCc1ccccc1OC	12.7%
COC(=O)C(Cc1c[nH]c2ccccc12)NC(=O)CCNC(=O)c1ccco1 (configuration not stated)	22.2% (active)
COc1ccc(OC)c(S(=O)(=O)NCCC(C)C)c1	6.4%
CC1CCCCC12NC(=O)N(CC(=O)Nc1ccc(S(=O)(=O)Nc3ncccn3)cc1)C2=O (configuration not stated)	-8.9%
COc1ccc(NS(=O)(=O)c2ccc(C)c(C(=O)NCC(c3cccs3)N3CCOCC3)c2)cc1 (configuration not stated)	6.2%
Cc1cc(Cl)c2oc(C(=O)N(C)C(C)c3ccccn3)c(C)c2c1 (configuration not stated)	9.3%
O=C(Nc1nnc(COc2ccccc2)s1)Nc1ccccc1F	-10.8%
COC(=O)c1c(CCl)noc1C(=O)NC(C)C	28.8% (active)
O=C(Cc1ccc(S(=O)(=O)N2CCOCC2)s1)N1CCN(c2ccc(C(F)(F)F)cc2[N+](=O)[O-])CC1	27.6% (active)
O=C(N/N=C/c1ccco1)c1csc2c1CCCC2	26.9% (active)
O=C(O)c1ccc(F)c(S(=O)(=O)Nc2ccccc2)c1	-11.7%
CCOc1ccc(CCNC(=O)CSc2cc(=O)n(C)c3ccc(Cl)cc23)cc1OCC	4.1%
COc1ccccc1N1CCN(C(=O)c2cc(=O)c3cc(C)cc(C)c3o2)CC1	14.6%
CC1CCN(S(=O)(=O)c2ccc(S(=O)(=O)NCc3ccco3)cc2)CC1	8.7%
Cc1cc(OC(C)C(=O)NC2CC(C)(C)NC(C)(C)C2)c2c(C)cc(=O)oc2c1 (configuration not stated)	1.2%
CCOC(=O)N1CCN(Cc2nc3c(c(=O)n(C)c(=O)n3C)n2Cc2ccccc2)CC1	-7.4%
CCN(CC)S(=O)(=O)c1ccc2[nH]cc(C(=O)NCCc3ccccc3)c(=O)c2c1	8.6%
C=CCN1CCN(c2ccncc2S(=O)(=O)N2CCN(C)CC2)CC1	1.6%
COC(=O)c1c(NC(=O)COC(=O)[C@@H](NS(=O)(=O)c2ccccc2)C(C)C)sc2c1CCC2	-8.2%
Cc1cc(=O)[nH]c(SCc2ccc(Cl)cc2)n1	21.5%
Cc1cc(C)nc(NC(=O)/C=C/c2ccc(Cl)cc2)n1	6.6%
COc1ccc(NC(=O)C2C3CCC(O3)C2C(=O)O)cc1OC (configuration not stated)	4.9%

SMILES	inhibition
O=C(O)c1ccc(NS(=O)(=O)c2ccc3c(c2)C(=O)c2cc(S(=O)(=O)Nc4ccc(C(=O)O)cc4)ccc2-3)cc1	-59.7%
O=C(C1CCN(CC2CCCCC2)CC1)N1CCCC1	10.7%
CCc1nnc(NC(=O)CSc2nnc(COc3ccc(C#N)cc3)n2-c2ccccc2)s1	0.5%
COc1cccc(N(C(=O)CNC(=O)c2ccco2)C(C(=O)NC2CCCCC2)c2cccnc2)c1 (configuration not stated)	5.7%
CC(NC(=O)COC(=O)Cn1cc(C(F)(F)F)ccc1=O)c1ccccc1 (configuration not stated)	-13.9%
Cc1cc(C)c(S(=O)(=O)N2CCCC2CNC(=O)c2ccc3c(c2)OCO3)c(C)c1 (configuration not stated)	-6.7%
CC1(C)SC2C(NC(=O)COc3ccccc3)C(=O)N2C1C(=O)O (configuration not stated)	-22.6% and -10.8%
O=C(c1ccc(F)cc1)n1c(=S)nc2ccccn21	-0.8%
C[C@H]1CN([C@@H](C)CO)C(=O)Cc2cc(NC(=O)Cc3ccccc3)ccc2O[C@H]1CN(C)S(=O)(=O)c1cccs1	0.6%
CCC(C)(C)NC(=O)c1cc([N+](=O)[O-])ccc1N1CCCCC1	8.9%
Cc1ccc(C(=O)Nc2ccccc2-c2ccccc2)cc1S(=O)(=O)Nc1ccccc1	29.8% (active)
CC(OC(=O)c1ccc([N+](=O)[O-])cc1)C(=O)NCC1CCCCC1 (configuration not stated)	23.5% (active)
COc1ccc(CNC(=O)C2CCN(S(C)(=O)=O)CC2)cc1	-11.1%
CCOc1ccc2c(c1)C(c1ccc(C)cc1)=NNC(c1ccc(C)cc1)=N2	5.9%
CN(Cc1ccccc1)C(=O)C1CCCN(c2ncnc3c2nc2n3CCCCC2)C1 (configuration not stated)	10%
COC(=O)c1cc(NC(=O)CN2CCN(C(C)=O)CC2)cc(C(=O)OC)c1	3%
CC1(C(=O)Nc2ccc3c(c2)OCCO3)CSCC(=O)N1CCOc1ccccc1 (configuration not stated)	-11.3%
Cc1ccc2c(c1)-c1c(ssc1=S)C(C)(C)N2C(=O)CN1C(=O)c2ccccc2C1=O	-1.5%
COCCOC(=O)C1=C(C)Nc2nc(C)nn2C1c1ccccc1 (configuration not stated)	36.8% (active)
CCOC(=O)/C=C/c1ccc(C(F)(F)F)cc1S(=O)(=O)NC(C)(C)C	26.8% (active)
C/C=C/C(=O)Nc1ccc(N2CCN(c3ccc(C(F)(F)F)cn3)CC2)nc1	6.8%
CC1(C(=O)Nc2ccc3c(c2)OCCO3)CN(S(C)(=O)=O)CC(=O)N1Cc1cccc(F)c1 (configuration not stated)	-4.8%
C[n+]1ccc(C(=O)NCc2ccccc2)cc1	8.4%

SMILES	inhibition
COc1ccc(-c2c(C)cc3oc(=O)cc(-c4ccccc4)c3c2C)cc1C=O	34.1% (active)
CCCN(CCC)S(=O)(=O)c1ccc(C(=O)NNC(=O)c2cc(OC)c(OC)c(OC)c2)cc1	-2.3%
COC(=O)c1ccc(C(=O)Nc2cc(Cl)ccc2Cl)cc1NC(=O)c1ccccc1C	-6%
CCc1c(N=O)c(-c2ccccc2)n(O)[n+]1[O-]	5.4%
COc1ccc(C(=O)NC2CC(C)(C)NC(C)(C)C2)cc1OC	-3.8%
CC(C)COC(=O)C1C2C=CC3(CN(C(C)c4ccc(Br)cc4)C(=O)C13)O2 (configuration not stated)	27.4% (active)
O=C(CSc1nnc(-c2cccnc2)n1Cc1ccco1)c1ccc(Cl)c(Cl)c1	-25.2%
CCOC(=O)c1c(NC(=O)COC(=O)c2ccc(S(=O)(=O)C(F)F)cc2)sc(C(=O)N(C)C)c1C	-19.4%
CCN(CC)S(=O)(=O)c1ccc(CNC(=O)CN2C(=O)NC3(CCc4ccccc43)C2=O)cc1 (configuration not stated)	-10.1%
O=C(CSc1nccn1-c1cccc(F)c1)NC1CCCC1	-2.9%
CC(C)(C)NC(=O)C(c1ccncc1)N(C(=O)CNC(=O)c1ccco1)c1ccc2c(c1)OCO2 (configuration not stated)	4%
COc1ccc(OC)c(S(=O)(=O)Nc2c(C)nn(C)c2C)c1	16.5% (active)
O=C(O)C1CCCN1C1=NS(=O)(=O)c2ccccc21 (configuration not stated)	9.6%
COc1ccccc1C1C(C(N)=O)=C(C)Nc2nc(CCCO)nn21 (configuration not stated)	3.8%
CC1(C)NC(=O)N(CC(=O)N2CCN(S(=O)(=O)c3ccccc3F)CC2)C1=O	-17.9%
Cc1ccc(-c2nc(C)sc2CC(=O)OCC(=O)Nc2c(F)cccc2F)cc1	24.9% (active)
C[C@@H]1CN([C@H](C)CO)C(=O)CCCn2cc(nn2)CO[C@H]1CN(C)S(C)(=O)=O	-4.3%
Cc1csc(=O)n1CCC(=O)OCC(=O)NNC(=O)c1ccc(Br)cc1	-1.9%
Cc1cc(C(C)(C)C)cc(S(=O)(=O)Nc2ccc(C(=O)O)cc2)c1C	7.7%
COc1ccc(CN2[C@@H](CC(=O)O)c3cc(F)ccc3S2(=O)=O)cc1	26.2% (active)
COCCN1C(=O)N[C@@H](CCc2ccccc2)[C@H](C(C)=O)[C@H]1C	23.7% (active)
Cc1ccc(OCCNC(=O)CCNS(=O)(=O)c2ccc(Br)cc2)cc1	4.5%
COc1ccc(C(=O)COC(=O)c2ccc([N+](=O)[O-])s2)cc1OC	24.3% (active)

SMILES	inhibition
CCOC(=O)c1csc(CCNC(=O)c2oc3c(Cl)cc(C)cc3c2C)n1	24.9% (active)
CCCn1nc2cc(C(=O)NCc3ccccc3)ccc2c1OCC	27% (active)
Cc1cc(N2C(=O)c3ccc(C(=O)NCc4ccccc4)cc3C2=O)no1	-12.4%
CC1(C)C/C(=C(/C#N)C(N)=O)CCO1	51% (active)
CN(CCO)C(=O)c1nc[nH]c1C(=O)N(C)Cc1ccccc1	9.7%
COc1cccc(-c2ccc3c(c2)N(Cc2ccccc2OC)C(=O)C(C)S3)c1 (configuration not stated)	21.5% (active)
c1ccc(CCC2=NCCn3cccc32)cc1	-28.1% and -1.3%
Cc1nn(C)c(Cl)c1CN1CCC(n2nccc2NC(=O)C2CCCC2)CC1	-2.2%
O=[N+]([O-])c1ccc(CN2CC(N3CCC(c4ccccc4)CC3)CS2(=O)=O)cc1 (configuration not stated)	11.5%
CCc1ccc(-c2nc(SCC(=O)NC3CCCC3)n[nH]2)cc1	-8.8%
CCOC(=O)CSc1nc(N2CCOCC2)c2c(c1C#N)CC(C(C)C)OC2 (configuration not stated)	-2%
COCCCNC(=O)c1ccc2c(c1)ncn2-c1ccccc1OC	-5.2%
CCN=C1S/C(=C\c2cc(Br)ccc2OCC(=O)OCC)C(=O)N1CC	-10.1%
CCCOc1ccc(/C(O)=C2/C(=O)C(=O)N(CCN(C)C)C2c2ccc(OC)c(OC)c2)cc1 (configuration not stated)	1.7%
Cc1cc2oc(=O)cc(-c3ccccc3)c2c(C)c1-c1ccc(OC(F)(F)F)cc1	0.8%
O=C(CNCc1ccco1)Nc1cc(S(=O)(=O)N2CCOCC2)ccc1N1CCCC1	7.8%
COc1cccc(-c2cc3nc(NCc4ccccc4OC)n(C)c(=O)c3s2)c1	9.9%
O=C1C=C(NCCNc2c(F)c(F)c(CO)c(F)c2F)CCC1	-0.5%
C=C1C(=O)OC2C1CCC(C)=CCCC1(C)OC21 (configuration not stated)	-0.7%
O=C(c1ccccc1)c1cccn1CC(=O)N1CCN(c2ccc(F)cc2)CC1	-4.3%
Cc1nc2ccc(C(=O)N(C)CC3CCCN(CCc4ccc(Cl)cc4)C3)cc2[nH]1 (configuration not stated)	8.8%
Cc1cc(/C=N/NC(N)=O)c(C)n1C1CCCCC1	-11.5%
COc1cc2c(=O)n(C)c3ccccc3c2cc1OC	0%
